“And” between values parts separate entries of the source, which are not always exact repeats. Identical values can stand only once. Some structures have more than one record in an assay (separate samples or runs), and their calls can disagree. The source made the active and inactive calls. Rule for the calls: active = hit-call score of the fitted dose curve at least 0.9, where 1 is the maximum; inactive = score below 0.9.

Assay [1] in a line: ATG_GLI_CIS: Attagene CIS-FACTORIAL HepG2 Assay for human Zinc Finger Protein GLI1 (AID 2282945). To be noted: HepG2, Attagene cis-factorial reporter mRNA, GLI element; actives raise or lower the signal. A digest of the protocol: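 Bidirectional curve fits relative to DMSO, using reporter mRNA levels from RT-PCR plus capillary electrophoresis. Cells were HepG2 transiently carrying cis-regulated reporter constructs, harvested 24 h after dosing.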

In assay [2] the target is Bile acid receptor (Homo sapiens) (UniProt Q96RI1). Briefly: ATG_IR1_CIS: Attagene CIS-FACTORIAL HepG2 Assay for human Nuclear Receptor Subfamily 1 Group H Member 4 (NR1H4), IR1 submotif (AID 2282946). To be noted: IR1 reporter transcription, actives raise or lower the signal. The procedure, abridged:
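HepG2 cells transiently transfected with multiplexed cis-element reporter units read endogenous transcription factor activity. After 24 h compound exposure, reporter mRNA was quantified by RT-PCR, fluorescent labelling, HpaI digestion and capillary electrophoresis; bidirectional fitting versus DMSO baseline.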

Assay [3] in a line: ATG_ISRE_CIS: Attagene CIS-FACTORIAL HepG2 Assay for human Interferon Regulatory Factor 1 (IRF1) binding to an Interferon-Stimulated Response Element (ISRE) (AID 2282948). To be noted: HepG2 ISRE cis-reporter (Attagene), mRNA transcription readout; actives raise or lower the signal. The procedure, abridged: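 Multiplexed mRNA reporter readout in human liver HepG2 cells: cis-element-driven reporters transfected, compound added for 24 h, transcripts amplified, fluorescently labelled and sized by capillary electrophoresis; curve fitting bidirectional against DMSO.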

A short description of assay [4]: ATG_M_32_CIS: Attagene CIS-FACTORIAL HepG2 Assay for M32 Transcription Factor (Internal Marker) (AID 2282949).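 Note: background control marker of the multiplexed CIS panel rather than a real target.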 To be noted: HepG2 Attagene cis-factorial M32 reporter, mRNA; actives raise or lower the signal. A digest of the protocol: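 HepG2 human liver cells transiently transfected with cis-promoter-driven multiple reporter transcription units, dosed 24 h. Reporter mRNA quantified by RT-PCR, FAM-labelled primer extension, HpaI digest and capillary electrophoresis; bidirectional fit versus DMSO baseline.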

Assay [5] in a line: ATG_M_06_CIS: Attagene CIS-FACTORIAL HepG2 Assay for M06 Transcription Factor (Internal Marker) (AID 2282950). The settings on record: HepG2 Attagene CIS-FACTORIAL M06 internal marker reporter; actives raise or lower the signal. The procedure, abridged:
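Serves as a background control readout. Transfected HepG2 exposed to compounds for 24 h, then reporter transcripts quantified by fluorescent RT-PCR and capillary electrophoresis. Both directions fitted against DMSO baseline.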

Assay [6] addresses Heat shock factor protein 1 (Homo sapiens) (UniProt Q00613). As to the kind of experiment: ATG_HSE_CIS: Attagene CIS-FACTORIAL HepG2 Assay for human Heat Shock Transcription Factor 1 (HSE) (AID 2282953). To be noted: HepG2 HSE cis-reporter, Attagene RNA transcription; actives raise or lower the signal. A digest of the protocol: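 Endogenous transcription factor activity in transiently transfected HepG2, read as reporter mRNA by RT-PCR with fluorescent capillary electrophoresis after 24 h. Gain or loss of signal fitted versus DMSO baseline.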

Assay [7] is described as follows: ATG_MRE_CIS: Attagene CIS-FACTORIAL HepG2 Assay for human Metal Responsive Element (MRE) (AID 2282954). The settings on record: HepG2 MRE cis-reporter transcription, Attagene multiplex; actives raise or lower the signal. A digest of the protocol: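 Endogenous MRE-dependent transcription read as reporter mRNA in transiently transfected human HepG2 cells at 24 h. RNA reverse-transcribed, PCR-amplified, labelled and resolved by capillary electrophoresis; gain or loss relative to DMSO.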

A short description of assay [8]: ATG_PBREM_CIS: Attagene CIS-FACTORIAL HepG2 Assay for human Phenobarbital-responsive Enhancer Module (PBREM) (AID 2282955). The settings on record: HepG2 PBREM cis-reporter, Attagene multiplexed transcription; actives raise or lower the signal. The procedure, abridged:
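Fluorescence of labelled reporter cDNA fragments, resolved by capillary electrophoresis, gives mRNA induction in transfected HepG2 cells treated for 24 h; DMSO serves as negative control and baseline.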

The target in assay [9] is Paired box protein Pax-6 (Homo sapiens) (UniProt P26367). Briefly: ATG_Pax6_CIS: Attagene CIS-FACTORIAL HepG2 Assay for human Paired Box 6 (PAX6) (AID 2282956). To be noted: HepG2 CIS-FACTORIAL PAX6 reporter transcription, RNA readout; actives raise or lower the signal. A digest of the protocol:
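Fluorescent RT-PCR products separated by capillary electrophoresis report PAX6-linked promoter mRNA in HepG2 cells 24 h post-dose. Curves fitted bidirectionally, DMSO as negative control.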

Assay [10] can be described thus: ATG_PXRE_CIS: Attagene CIS-FACTORIAL HepG2 Assay for human Pregnane X Receptor Element (PXRE) (AID 2282957). The settings on record: HepG2 Attagene CIS-FACTORIAL PXRE reporter, mRNA; actives raise or lower the signal. A digest of the protocol: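 Using HepG2 transfected with multiple reporter transcription units, endogenous factor-driven transcription was scored as reporter mRNA after 24 h exposure.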

Assay [11] is described as follows: ATG_PPRE_CIS: Attagene CIS-FACTORIAL HepG2 Assay for human Peroxisome Proliferator-activated Response Element (PPRE) (AID 2282958). The settings on record: HepG2 PPRE cis-element reporter, Attagene transcription factor profiling; actives raise or lower the signal. A digest of the protocol: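 Cells are first transfected transiently with the multiplexed reporter library, then dosed for 24 h. Total RNA is reverse-transcribed, amplified, fluorescently end-labeled and HpaI-cut before capillary electrophoresis; activity is fitted bidirectionally against DMSO controls.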

For assay [12], the target named is Transcription factor Sp1 (Homo sapiens) (UniProt P08047). As to the kind of experiment: ATG_Sp1_CIS: Attagene CIS-FACTORIAL HepG2 Assay for human Specificity Protein 1 (Sp1) (AID 2282961). To be noted: HepG2 Sp1 cis-reporter transcription, actives raise or lower the signal. The procedure, abridged:
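Endogenous Sp1 activity was gauged in human liver HepG2 cells bearing transfected reporter units under a cis-regulating promoter. After 24 h dosing, reporter mRNA was quantified by RT-PCR with capillary electrophoresis, and activity fitted bidirectionally versus DMSO.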

The nature of assay [13]: ATG_SREBP_CIS: Attagene CIS-FACTORIAL HepG2 Assay for human Sterol Regulatory Element Binding (SREBP) (AID 2282962). The settings on record: HepG2 Attagene cis-factorial SREBP reporter, mRNA; actives raise or lower the signal. The procedure, abridged: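 Endogenous factor activity is measured in HepG2 through multiplexed reporter units under cis-element control. Following a 24 h incubation, reporter transcripts are reverse-transcribed, PCR-amplified and sized by capillary electrophoresis; activity is fitted in both directions relative to DMSO.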

In assay [14] the target is Signal transducer and activator of transcription 3 (Homo sapiens) (UniProt P40763). Briefly: ATG_STAT3_CIS: Attagene CIS-FACTORIAL HepG2 Assay for human Signal Transducer and Activator of Transcription 3 (STAT3) (AID 2282963). The settings on record: HepG2, Attagene cis-factorial STAT3 reporter transcription; actives raise or lower the signal. The procedure, abridged: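 Readout is reporter transcript quantified by RT-PCR and capillary electrophoresis, with 6-FAM primer extension and HpaI digestion. Total RNA is taken 24 h after dosing transiently transfected HepG2 carrying cis-regulated reporter units. Bidirectional fit against DMSO.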
Chain of Signal transducer and activator of transcription 3 (Homo sapiens) (P40763 whole entry, looked up): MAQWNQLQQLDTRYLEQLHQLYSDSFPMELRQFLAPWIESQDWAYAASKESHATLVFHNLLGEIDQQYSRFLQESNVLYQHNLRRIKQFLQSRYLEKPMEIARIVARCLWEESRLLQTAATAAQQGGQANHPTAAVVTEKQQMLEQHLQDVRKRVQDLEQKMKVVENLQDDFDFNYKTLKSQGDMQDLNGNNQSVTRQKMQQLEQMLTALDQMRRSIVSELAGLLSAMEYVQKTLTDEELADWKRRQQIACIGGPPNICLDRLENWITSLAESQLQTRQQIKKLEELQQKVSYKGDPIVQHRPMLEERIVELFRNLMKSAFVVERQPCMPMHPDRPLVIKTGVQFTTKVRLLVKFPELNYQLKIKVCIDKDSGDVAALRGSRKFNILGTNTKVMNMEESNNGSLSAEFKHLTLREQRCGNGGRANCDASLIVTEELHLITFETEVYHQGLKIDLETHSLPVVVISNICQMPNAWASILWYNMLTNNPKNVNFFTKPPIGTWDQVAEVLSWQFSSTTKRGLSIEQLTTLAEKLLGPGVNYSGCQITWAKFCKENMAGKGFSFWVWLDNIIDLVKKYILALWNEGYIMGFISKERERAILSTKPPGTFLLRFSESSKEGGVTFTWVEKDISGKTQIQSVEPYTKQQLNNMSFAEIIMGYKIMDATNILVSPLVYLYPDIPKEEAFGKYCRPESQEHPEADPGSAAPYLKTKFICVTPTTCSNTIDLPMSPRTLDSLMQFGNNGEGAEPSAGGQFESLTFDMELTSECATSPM

Assay [15] can be described thus: ATG_TA_CIS: Attagene CIS-FACTORIAL HepG2 Assay for human TA Basal Promoter (AID 2282964). The settings on record: HepG2 Attagene CIS-factorial TA basal promoter reporter; actives raise or lower the signal. A digest of the protocol: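 Background-control readout: TA basal promoter reporter mRNA, fitted in both directions relative to DMSO. Measured by RT-PCR and capillary electrophoresis 24 hours after treating HepG2 human liver cells transiently carrying multiplexed cis-regulated reporter constructs.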

The nature of assay [16]: ATG_RORE_CIS: Attagene CIS-FACTORIAL HepG2 Assay for human RAR-related Orphan Receptor Element (RORE) (AID 2282959). To be noted: HepG2 Attagene cis-factorial RORE reporter, mRNA; actives raise or lower the signal. A digest of the protocol:
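Cells were HepG2 carrying transfected cis-regulated reporter constructs, dosed for 24 hours. Total RNA was reverse-transcribed and reporter cDNA amplified, fluorescently labeled and sized by capillary electrophoresis. Activity was fitted bidirectionally relative to DMSO.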

For assay [17], the target named is Hypoxia-inducible factor 1-alpha (Homo sapiens) (UniProt Q16665). Briefly: ATG_HIF1a_CIS: Attagene CIS-FACTORIAL HepG2 Assay for human Hypoxia Inducible Factor 1 (HIF1A) (AID 2282951). To be noted: HepG2 Attagene cis-factorial HIF1a reporter transcription; actives raise or lower the signal. A digest of the protocol:
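Measures endogenous transcription-factor activity through cis-regulated reporter mRNA in HepG2. Cells dosed 24 h; transcripts quantified by RT-PCR with 6-FAM-labelled products separated by capillary electrophoresis; DMSO serves as negative control.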

The target in assay [18] is Hepatocyte nuclear factor 6 (Homo sapiens) (UniProt Q9UBC0). As to the kind of experiment: ATG_HNF6_CIS: Attagene CIS-FACTORIAL HepG2 Assay for human Hepatocyte Nuclear Factor 6 (HNF6) (AID 2282952). To be noted: HepG2 Attagene cis-factorial HNF6 reporter transcription; actives raise or lower the signal. The procedure, abridged: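 Using cis-element reporters in HepG2 liver cells, the assay tracks endogenous factor-driven transcription 24 h post-dosing. Signal comes from 6-FAM-labelled, HpaI-digested RT-PCR fragments, with gain or loss scored against DMSO.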
Chain of Hepatocyte nuclear factor 6 (Homo sapiens) (Q9UBC0 whole entry, looked up, the tested form may be a part): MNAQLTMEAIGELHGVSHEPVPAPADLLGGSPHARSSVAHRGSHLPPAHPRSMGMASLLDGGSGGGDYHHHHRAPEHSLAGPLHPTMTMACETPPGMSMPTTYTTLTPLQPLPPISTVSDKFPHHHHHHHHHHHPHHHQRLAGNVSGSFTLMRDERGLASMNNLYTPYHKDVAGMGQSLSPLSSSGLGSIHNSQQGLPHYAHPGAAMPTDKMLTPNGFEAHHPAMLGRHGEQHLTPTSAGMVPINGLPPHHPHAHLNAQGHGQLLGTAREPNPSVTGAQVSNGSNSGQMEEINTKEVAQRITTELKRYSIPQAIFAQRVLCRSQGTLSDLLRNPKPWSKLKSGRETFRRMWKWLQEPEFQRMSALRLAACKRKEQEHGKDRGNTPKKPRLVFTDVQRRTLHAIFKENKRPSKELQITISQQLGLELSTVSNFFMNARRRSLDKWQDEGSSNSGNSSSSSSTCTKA

Assay [19] is described as follows: ATG_Sox_CIS: Attagene CIS-FACTORIAL HepG2 Assay for human SRY-box transcription factor (SOX) (AID 2282960). To be noted: HepG2 Attagene cis-factorial SOX reporter, mRNA; actives raise or lower the signal. A digest of the protocol: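 Transient MRTU transfection of HepG2; 24 h compound incubation; TriZol RNA, oligo(dT) RT, PCR, 6-FAM primer extension, HpaI cut, CE. Bidirectional fit, DMSO = baseline.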

Chain of Hypoxia-inducible factor 1-alpha (Homo sapiens) (Q16665 whole entry, looked up): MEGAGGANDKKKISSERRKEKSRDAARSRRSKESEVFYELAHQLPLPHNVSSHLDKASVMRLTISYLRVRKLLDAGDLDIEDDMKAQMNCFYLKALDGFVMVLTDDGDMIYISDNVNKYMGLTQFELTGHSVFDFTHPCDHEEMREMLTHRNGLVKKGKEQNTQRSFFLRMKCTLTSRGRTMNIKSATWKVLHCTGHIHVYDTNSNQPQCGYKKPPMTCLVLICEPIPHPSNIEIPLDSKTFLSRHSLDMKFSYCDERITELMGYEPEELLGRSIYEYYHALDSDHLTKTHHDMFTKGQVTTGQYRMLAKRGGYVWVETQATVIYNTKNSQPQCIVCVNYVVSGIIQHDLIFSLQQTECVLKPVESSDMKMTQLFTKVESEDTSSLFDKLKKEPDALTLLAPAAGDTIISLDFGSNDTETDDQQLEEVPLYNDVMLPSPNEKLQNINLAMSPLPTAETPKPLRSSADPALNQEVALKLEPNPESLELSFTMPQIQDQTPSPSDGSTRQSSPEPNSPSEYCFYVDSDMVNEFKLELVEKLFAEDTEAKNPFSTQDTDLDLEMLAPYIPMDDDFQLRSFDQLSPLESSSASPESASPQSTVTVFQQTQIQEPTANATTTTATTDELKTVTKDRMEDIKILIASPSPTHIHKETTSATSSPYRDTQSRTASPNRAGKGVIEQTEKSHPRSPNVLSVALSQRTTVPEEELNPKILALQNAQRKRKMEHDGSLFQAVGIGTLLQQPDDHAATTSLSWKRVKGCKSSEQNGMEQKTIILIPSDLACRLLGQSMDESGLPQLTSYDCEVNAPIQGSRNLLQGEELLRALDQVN
Chain of Transcription factor Sp1 (Homo sapiens) (P08047 whole entry, looked up): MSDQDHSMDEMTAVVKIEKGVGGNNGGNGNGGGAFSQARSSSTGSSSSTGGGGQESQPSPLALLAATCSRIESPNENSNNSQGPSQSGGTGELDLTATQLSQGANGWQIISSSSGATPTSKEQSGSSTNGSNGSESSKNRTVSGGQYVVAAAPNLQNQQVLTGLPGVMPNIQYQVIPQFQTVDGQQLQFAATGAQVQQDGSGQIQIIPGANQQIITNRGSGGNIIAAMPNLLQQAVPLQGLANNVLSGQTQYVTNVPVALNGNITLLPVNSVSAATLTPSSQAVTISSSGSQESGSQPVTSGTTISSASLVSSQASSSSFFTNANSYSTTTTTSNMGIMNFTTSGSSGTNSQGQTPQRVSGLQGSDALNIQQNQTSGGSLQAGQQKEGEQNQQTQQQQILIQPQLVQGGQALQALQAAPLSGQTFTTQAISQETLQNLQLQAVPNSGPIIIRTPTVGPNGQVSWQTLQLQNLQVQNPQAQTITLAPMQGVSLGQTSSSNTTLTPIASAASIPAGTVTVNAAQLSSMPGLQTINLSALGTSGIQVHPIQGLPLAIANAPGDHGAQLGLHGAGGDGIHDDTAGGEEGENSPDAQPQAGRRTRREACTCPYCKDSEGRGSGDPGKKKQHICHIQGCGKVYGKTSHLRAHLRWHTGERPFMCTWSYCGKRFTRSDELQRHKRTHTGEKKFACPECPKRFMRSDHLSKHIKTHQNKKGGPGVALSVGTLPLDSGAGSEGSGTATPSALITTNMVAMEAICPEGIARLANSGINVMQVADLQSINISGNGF
Chain of Paired box protein Pax-6 (Homo sapiens) (P26367 whole entry, looked up): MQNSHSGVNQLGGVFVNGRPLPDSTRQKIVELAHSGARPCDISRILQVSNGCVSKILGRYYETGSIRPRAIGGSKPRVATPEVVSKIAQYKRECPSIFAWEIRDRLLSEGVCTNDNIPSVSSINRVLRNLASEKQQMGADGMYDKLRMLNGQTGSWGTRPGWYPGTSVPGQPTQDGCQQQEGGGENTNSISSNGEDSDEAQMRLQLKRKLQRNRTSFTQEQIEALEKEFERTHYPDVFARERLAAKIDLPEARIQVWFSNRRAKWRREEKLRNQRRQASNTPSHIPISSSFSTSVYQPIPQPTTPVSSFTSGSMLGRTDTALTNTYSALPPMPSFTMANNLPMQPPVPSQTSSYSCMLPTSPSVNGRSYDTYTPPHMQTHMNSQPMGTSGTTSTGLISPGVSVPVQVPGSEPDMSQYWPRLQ
Chain of Bile acid receptor (Homo sapiens) (Q96RI1 whole entry, looked up): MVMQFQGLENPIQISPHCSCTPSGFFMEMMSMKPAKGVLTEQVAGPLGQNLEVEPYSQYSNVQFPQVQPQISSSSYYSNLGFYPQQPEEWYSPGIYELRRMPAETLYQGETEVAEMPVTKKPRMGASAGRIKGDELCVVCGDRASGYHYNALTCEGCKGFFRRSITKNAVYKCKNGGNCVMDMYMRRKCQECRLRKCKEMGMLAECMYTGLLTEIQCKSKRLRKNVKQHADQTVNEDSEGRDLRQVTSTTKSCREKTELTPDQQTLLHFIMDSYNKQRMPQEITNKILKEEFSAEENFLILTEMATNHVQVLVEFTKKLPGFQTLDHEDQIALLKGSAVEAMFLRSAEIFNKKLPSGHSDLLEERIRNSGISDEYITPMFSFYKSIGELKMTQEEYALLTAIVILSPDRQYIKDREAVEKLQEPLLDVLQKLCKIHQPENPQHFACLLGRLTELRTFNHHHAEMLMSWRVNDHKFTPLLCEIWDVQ
Chain of Heat shock factor protein 1 (Homo sapiens) (Q00613 whole entry, looked up): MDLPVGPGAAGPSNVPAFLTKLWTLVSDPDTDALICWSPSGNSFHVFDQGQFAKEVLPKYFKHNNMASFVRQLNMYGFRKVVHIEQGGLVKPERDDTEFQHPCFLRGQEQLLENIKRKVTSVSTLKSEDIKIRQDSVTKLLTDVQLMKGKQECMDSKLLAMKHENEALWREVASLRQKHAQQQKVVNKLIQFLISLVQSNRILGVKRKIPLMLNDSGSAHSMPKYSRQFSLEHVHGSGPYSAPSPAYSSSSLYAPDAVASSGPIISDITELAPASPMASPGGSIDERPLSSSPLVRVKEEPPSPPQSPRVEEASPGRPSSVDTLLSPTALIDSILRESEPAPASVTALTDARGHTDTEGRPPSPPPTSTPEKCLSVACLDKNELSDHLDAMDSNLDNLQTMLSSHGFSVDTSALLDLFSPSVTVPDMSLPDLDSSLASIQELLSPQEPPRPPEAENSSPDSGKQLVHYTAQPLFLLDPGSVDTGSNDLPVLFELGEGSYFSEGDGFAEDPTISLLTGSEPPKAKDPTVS

With `CCN(Cc1cccc(S(=O)(=O)O)c1)c1ccc(C(=C2C=CC(=[N+](CC)Cc3cccc(S(=O)(=O)O)c3)C=C2)c2ccc(O)cc2S(=O)(=O)[O-])cc1`, the molecule was called inactive in assay [1], in [2], in assay [3], in [4], in [5] and in [6]. Moreover, the call in [7], in [8], in assay [9], in assay [10], in assay [12] and in assay [13] was inactive. In addition, the call in assay [14] and in assay [15] was inactive. For the same molecule, the AC50 in assay [11] is 17.8 µM (active).
Turning to `O=C(O)C(F)(F)C(F)(F)C(F)(F)C(F)(F)C(F)(F)C(F)(F)C(F)(F)C(F)(F)Cl`, the molecule was classed as inactive in assay [1], in assay [2], in [4], in assay [5], in assay [8] and in assay [10]. Also, the outcome in [12], in [13], in assay [14] and in assay [15] was inactive. The AC50 is 32.1 µM (active) and 50 µM (active) in [3]; 75.8 µM (active) and 82.1 µM (active) in assay [6]; 55.5 µM (active) and 66.6 µM (active) in assay [7]; 59.1 µM (active) and 50 µM (active) in assay [9]; 13.7 µM (active) in [10]; 39.2 µM (active) and 35.4 µM (active) in assay [11]. Further, the AC50 is 28.4 µM (active) and 57.9 µM (active) in assay [16]; 50 µM (active) in assay [15].
`COC(=O)C1CCC(C(=O)OC)CC1` (stereo unspecified): the molecule was called inactive in assay [1], in assay [2], in [3], in assay [4], in assay [17] and in assay [18]. The result in assay [6], in [7], in assay [9], in assay [10], in assay [11] and in [16] was inactive. Also, the call in assay [12], in assay [13], in [14] and in assay [15] was inactive.
Consider `O=C(O)C=C(C(F)(F)F)C(F)(F)F`, for which the molecule was called inactive in assay [1], in assay [2], in assay [3], in assay [4], in assay [5] and in assay [17]. In addition, the molecule was classed as inactive in assay [7], in assay [8], in [9], in assay [10], in assay [11] and in [16]. Besides, the call in [19], in [12], in assay [13], in assay [14] and in assay [15] was inactive.

The record behind these values is PubChem BioAssay (EPA / NIEHS).
